Results: PubChem BioAssay AID1159580 (chemical genetic matrix, 2015)
The whole screen tested about 5,500 compounds, of which about 2,000 (36%) were called active. Not shown: some 18% with an inconclusive outcome. Cut-off read from the data, not from the text of the source: active = normalized growth mostly below about 0.91 (no sharp cut-off); inconclusive = no clear call, values can overlap the other calls; inactive = mostly above about 0.92. The list shows a part of the results.

Assay: chemical genetic growth profiling, strain panel (AID 1159580);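 note: tested at 20 µM; growth read once vehicle control cultures reached saturation at 30 °C; 1 = growth at the plate median or of vehicle wells; lower values mean less growth of the strain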
Details: S. cerevisiae deletion strains, growth OD

Measured: normalized growth

COc1ccc(-c2coc3cc(O)ccc3c2=O)c(OC)c1
inactive: locus YAL013W, strain DEP1, active compounds read low 1.01 | locus YAL021C, strain ccr4, active compounds read low 0.995 | locus YAL026C, strain drs2, active compounds read low 1.01 | locus YAL030W, strain snc1, active compounds read low 1 | locus YBL061C, strain skt5, active compounds read low 0.996 | locus YBR009C, strain hhf1, active compounds read low 1.01 | locus YBR021W, strain FUR4, active compounds read low 0.887 | locus YBR023C, strain chs3, active compounds read low 1.01 | locus YBR171W, strain sec66, active compounds read low 1.01 | locus YBR229C, strain ROT2, active compounds read low 1 | locus YBR231C, strain swc5, active compounds read low 0.982 | locus YBR279W, strain paf1, active compounds read low 1.01 | locus YCL011C, strain gbp2, active compounds read low 1.03 | locus YCL016C, strain dcc1, active compounds read low 1.01 | locus YCL029C, strain bik1, active compounds read low 1.01 | locus YCL069W, strain vba3, active compounds read low 1.01 | locus YCR088W, strain abp1, active compounds read low 1 | locus YDL005C, strain med2, active compounds read low 1 | locus YDL035C, strain GPR1, active compounds read low 1 | locus YDL040C, strain nat1, active compounds read low 1 | locus YDL074C, strain BRE1, active compounds read low 1.02 | locus YDL101C, strain DUN1, active compounds read low 1 | locus YDL185W, strain tfp1, active compounds read low 0.994 | locus YDL192W, strain arf1, active compounds read low 0.99 | locus YDR001C, strain nth1, active compounds read low 1 | locus YDR069C, strain doa4, active compounds read low 0.982 | locus YDR101C, strain arx1, active compounds read low 0.982 | locus YDR137W, strain rgp1, active compounds read low 0.995 | locus YDR159W, strain sac3, active compounds read low 0.976 | locus YDR162C, strain NBP2, active compounds read low 0.937 | locus YDR195W, strain ref2 0.974 | locus YDR297W, strain sur2, active compounds read low 0.995 | locus YDR318W, strain mcm21, active compounds read low 1 | locus YDR334W, strain swr1, active compounds read low 0.994 | locus YDR335W, strain msn5, active compounds read low 1.02 | locus YDR388W, active compounds read low 1 | locus YDR392W, strain spt3, active compounds read low 0.951 | locus YDR502C, strain sam2, active compounds read low 1 | locus YEL003W, strain gim4, active compounds read low 0.985 | locus YEL037C, strain rad23, active compounds read low 1.01 | locus YEL061C, strain CIN8 (second series), active compounds read low 1 | locus YEL061C, strain CIN8, active compounds read low 1 | locus YER015W, strain faa2, active compounds read low 1.02 | locus YER016W, strain bim1, active compounds read low 0.999 | locus YER110C, active compounds read low 1.03 | locus YER111C, strain swi4, active compounds read low 0.999 | locus YER155C, strain BEM2 (second series), active compounds read low 0.977 | locus YER155C, strain BEM2, active compounds read low 1.01 | locus YER167W, strain BCK2, active compounds read low 1.01 | locus YFR010W, strain ubp6, active compounds read low 0.984 | locus YGL078C, strain dbp3, active compounds read low 0.988 | locus YGL086W, strain mad1, active compounds read low 0.991 | locus YGL167C, strain pmr1, active compounds read low 1.01 | locus YGL173C, strain kem1, active compounds read low 0.997 | locus YGL227W, strain vid30, active compounds read low 0.992 | locus YGL240W, strain doc1, active compounds read low 0.972 | locus YGL248W, strain PDE1, active compounds read low 1 | locus YGL253W, strain hxk2, active compounds read low 0.981 | locus YGR135W, strain pre9, active compounds read low 0.993 | locus YGR229C, strain SMI1, active compounds read low 0.97 | locus YGR252W, strain gcn5, active compounds read low 1.01 | locus YHR013C, strain ard1, active compounds read low 1.01 | locus YHR027C, strain rpn1, active compounds read low 1 | locus YHR030C, strain SLT2, active compounds read low 1.01 | locus YHR079C, strain IRE1 (second series), active compounds read low 1.01 | locus YHR094C, strain hxt1, active compounds read low 0.995 | locus YHR129C, strain ARP1, active compounds read low 1.02 | locus YHR142W, strain chs7, active compounds read low 0.999 | locus YHR200W, strain rpn10, active compounds read low 1 | locus YIL066C, strain RNR3, active compounds read low 0.994 | locus YIL073C, strain SPO22, active compounds read low 1.02 | locus YIL125W, strain kgd1, active compounds read low 0.996 | locus YIR030C, strain dcg1, active compounds read low 0.999 | locus YJL092W, strain hpr5, active compounds read low 1 | locus YJL095W, strain BCK1 (second series), active compounds read low 1 | locus YJL095W, strain BCK1, active compounds read low 0.976 | locus YJL115W, strain asf1, active compounds read low 1.01 | locus YJL129C, strain trk1, active compounds read low 1.03 | locus YJL134W, strain LCB3, active compounds read low 1.01 | locus YJL154C, strain vps35, active compounds read low 1 | locus YJL164C, strain tpk1, active compounds read low 1.01 | locus YJL166W, strain qcr8, active compounds read low 0.995 | locus YJL168C, strain set2, active compounds read low 1.02 | locus YJL187C, strain SWE1 (second series), active compounds read low 0.998 | locus YJL187C, strain SWE1, active compounds read low 1.02 | locus YJR043C, strain POL32, active compounds read low 0.999 | locus YJR075W, strain HOC1, active compounds read low 0.994 | locus YKL009W, strain mrt4, active compounds read low 1.04 | locus YKL068W, active compounds read low 1.01 | locus YKL085W, strain MDH1 (second series), active compounds read low 0.996 | locus YKL085W, strain MDH1, active compounds read low 0.996 | locus YKL160W, strain elf1, active compounds read low 1.02 | locus YKL190W, strain CNB1, active compounds read low 1 | locus YKR001C, strain vps1, active compounds read low 0.973 | locus YKR026C, strain gcn3, active compounds read low 1 | locus YKR091W, strain srl3, active compounds read low 1.01 | locus YLL001W, strain dnm1, active compounds read low 0.963 | locus YLL026W, active compounds read low 1 | locus YLL041C, strain sdh2, active compounds read low 1.01 | locus YLR027C, strain aat2, active compounds read low 1.01 | locus YLR039C, strain RIC1, active compounds read low 0.976 | locus YLR058C, strain SHM2, active compounds read low 1.01 | locus YLR102C, strain apc9, active compounds read low 1 | locus YLR221C, strain rsa3, active compounds read low 1 | locus YLR258W, strain gsy2, active compounds read low 1.01 | locus YLR262C, strain YPT6 (second series), active compounds read low 0.995 | locus YLR262C, strain YPT6, active compounds read low 0.989 | locus YLR268W, strain sec22, active compounds read low 0.991 | locus YLR320W, strain mms22, active compounds read low 1 | locus YLR330W, strain CHS5, active compounds read low 1.02 | locus YLR342W, strain FKS1 (second series), active compounds read low 1.03 | locus YLR342W, strain FKS1, active compounds read low 1.02 | locus YLR357W, strain rsc2, active compounds read low 0.98 | locus YLR370C, strain arc18, active compounds read low 1 | locus YLR371W, strain rom2, active compounds read low 0.998 | locus YLR384C, strain iki3, active compounds read low 0.998 | locus YLR418C, strain cdc73, active compounds read low 0.971 | locus YML016C, strain PPZ1, active compounds read low 1 | locus YML032C, strain rad52, active compounds read low 1.01 | locus YML120C, strain ndi1, active compounds read low 1.02 | locus YML124C, strain tub3, active compounds read low 1 | locus YMR058W, strain fet3, active compounds read low 1 | locus YMR078C, strain ctf18, active compounds read low 1.01 | locus YMR125W, strain sto1, active compounds read low 1.01 | locus YMR129W, active compounds read low 1.01 | locus YMR205C, strain PFK2, active compounds read low 1.01 | locus YMR223W, strain ubp8, active compounds read low 1.01 | locus YMR231W, strain pep5, active compounds read low 1.01 | locus YMR307W, strain GAS1, active compounds read low 0.901 | locus YNL067W, strain RPL9B, active compounds read low 0.984 | locus YNL071W, strain lat1, active compounds read low 1.01 | locus YNL128W, strain TEP1, active compounds read low 1 | locus YNL209W, strain ssb2, active compounds read low 1.01 | locus YNL233W, strain BNI4, active compounds read low 0.993 | locus YNL248C, strain rpa49, active compounds read low 1 | locus YNL250W, strain rad50, active compounds read low 1.01 | locus YNL271C, strain bni1, active compounds read low 0.992 | locus YNL298W, strain CLA4, active compounds read low 1.01 | locus YNL307C, strain MCK1, active compounds read low 1.01 | locus YNL322C, strain KRE1 (second series), active compounds read low 1.01 | locus YNR049C, strain mso1, active compounds read low 1.01 | locus YNR052C, strain pop2, active compounds read low 1.01 | locus YOL012C, strain htz1 0.93 | locus YOL147C, strain pex11, active compounds read low 0.998 | locus YOR001W, strain rrp6, active compounds read low 0.998 | locus YOR061W, strain CKA2, active compounds read low 1 | locus YOR069W, strain VPS5, active compounds read low 1.01 | locus YOR070C, strain gyp1, active compounds read low 1.01 | locus YOR080W, strain dia2, active compounds read low 1 | locus YOR083W, strain WHI5, active compounds read low 1.02 | locus YOR106W, strain vam3, active compounds read low 1.03 | locus YOR136W, strain idh2, active compounds read low 0.997 | locus YOR144C, strain elg1, active compounds read low 0.988 | locus YOR184W, strain ser1, active compounds read low 0.952 | locus YOR265W, strain rbl2, active compounds read low 1.01 | locus YOR270C, strain vph1, active compounds read low 0.959 | locus YOR290C, strain snf2, active compounds read low 1.02 | locus YOR316C, strain cot1, active compounds read low 1.01 | locus YPL051W, strain arl3, active compounds read low 1.01 | locus YPL055C, strain LGE1, active compounds read low 0.971 | locus YPL078C, strain atp4, active compounds read low 1.03 | locus YPL106C, strain sse1, active compounds read low 1.01 | locus YPL240C, strain hsp82, active compounds read low 1.01 | locus YPL241C, strain CIN2, active compounds read low 0.992 | locus YPR119W, strain clb2, active compounds read low 1.01 | locus YPR141C, strain kar3, active compounds read low 1 | locus YPR163C, strain tif3, active compounds read low 0.999 | locus YPR167C, strain met16, active compounds read low 1.01 | strain wtn01, active compounds read low 1.01
